The text below walks through data of ChEMBL document CHEMBL2218924, “A broad activity screen in support of a chemogenomic map for kinase signalling research and drug discovery” (Biochem J, 2013).

The target in the assay is ALK tyrosine kinase receptor (Homo sapiens) (UniProt Q9UM73). The settings on record: at 1 µM.
Sequence of ALK tyrosine kinase receptor (Homo sapiens) (Q9UM73 19-1620 limits assumed): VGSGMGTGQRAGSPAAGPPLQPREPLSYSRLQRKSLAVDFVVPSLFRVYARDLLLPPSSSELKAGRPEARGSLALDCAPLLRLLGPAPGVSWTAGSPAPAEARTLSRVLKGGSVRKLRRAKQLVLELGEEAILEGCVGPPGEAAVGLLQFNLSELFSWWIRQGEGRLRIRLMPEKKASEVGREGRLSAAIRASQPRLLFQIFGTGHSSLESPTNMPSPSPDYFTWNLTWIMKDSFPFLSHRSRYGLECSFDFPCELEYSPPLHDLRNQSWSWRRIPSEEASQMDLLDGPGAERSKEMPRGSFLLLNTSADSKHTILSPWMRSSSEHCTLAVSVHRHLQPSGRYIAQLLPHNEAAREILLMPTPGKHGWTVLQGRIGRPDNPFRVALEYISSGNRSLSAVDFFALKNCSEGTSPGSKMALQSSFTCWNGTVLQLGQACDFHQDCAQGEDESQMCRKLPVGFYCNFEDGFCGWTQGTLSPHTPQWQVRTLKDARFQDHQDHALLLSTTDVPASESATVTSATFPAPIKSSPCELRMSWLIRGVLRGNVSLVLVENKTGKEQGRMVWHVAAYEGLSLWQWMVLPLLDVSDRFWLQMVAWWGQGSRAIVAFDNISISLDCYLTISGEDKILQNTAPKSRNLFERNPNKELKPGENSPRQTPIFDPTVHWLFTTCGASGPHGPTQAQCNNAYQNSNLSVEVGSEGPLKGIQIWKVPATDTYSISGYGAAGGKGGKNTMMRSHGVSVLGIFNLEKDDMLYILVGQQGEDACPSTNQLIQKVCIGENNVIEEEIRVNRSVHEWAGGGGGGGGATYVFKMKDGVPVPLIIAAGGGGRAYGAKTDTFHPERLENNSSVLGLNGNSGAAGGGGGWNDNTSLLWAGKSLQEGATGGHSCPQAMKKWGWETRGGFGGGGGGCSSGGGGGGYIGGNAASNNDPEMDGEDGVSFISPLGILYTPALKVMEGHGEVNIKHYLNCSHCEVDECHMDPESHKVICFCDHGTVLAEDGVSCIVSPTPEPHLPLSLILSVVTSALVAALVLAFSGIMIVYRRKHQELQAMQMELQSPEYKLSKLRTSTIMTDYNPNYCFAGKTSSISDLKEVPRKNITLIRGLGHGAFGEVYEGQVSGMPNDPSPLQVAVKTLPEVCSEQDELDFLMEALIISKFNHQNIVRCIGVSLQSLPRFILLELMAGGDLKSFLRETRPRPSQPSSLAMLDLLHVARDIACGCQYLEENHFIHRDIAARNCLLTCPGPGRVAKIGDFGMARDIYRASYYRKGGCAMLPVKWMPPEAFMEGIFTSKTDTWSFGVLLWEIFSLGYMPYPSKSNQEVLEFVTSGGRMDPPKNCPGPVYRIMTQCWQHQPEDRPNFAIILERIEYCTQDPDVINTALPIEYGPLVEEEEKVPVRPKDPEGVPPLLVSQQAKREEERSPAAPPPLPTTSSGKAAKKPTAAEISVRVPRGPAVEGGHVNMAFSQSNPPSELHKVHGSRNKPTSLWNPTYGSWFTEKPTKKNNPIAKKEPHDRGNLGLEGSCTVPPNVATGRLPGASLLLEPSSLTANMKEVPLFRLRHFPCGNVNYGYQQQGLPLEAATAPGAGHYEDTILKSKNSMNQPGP
`O=C1Nc2ccc(Cl)cc2/C1=C/c1cc(Cl)c(O)c(Cl)c1` showed a residual activity of 68%. To `COc1cc2nccc(Oc3ccc(NC(=S)NC(=O)c4ccccc4C)cc3)c2cc1OC` belongs 79%; to `O=C1Cc2c([nH]c3ccc(Br)cc23)-c2ccccc2N1`, 88%. In turn, `NC(=O)Nc1sc(-c2ccc(F)cc2)cc1C(N)=O` showed a residual activity of 78%. Regarding `N#C/C(=C1/Nc2ccccc2S1)c1ccnc(NCCc2cccnc2)n1`, the residual activity worked out at 64%. The figure for `COc1ccc(Cl)cc1NC(=O)Nc1cc(C)nc2ccccc12` is 77%; for `O=c1cc(N2CCOCC2)oc2c1ccc1ccccc12` it is 81%; for `Nc1ncnc2[nH]nc(Nc3ccc(F)cc3)c12` it is 82%. The figure for `O=C(c1cc2cc(O)ccc2[nH]1)c1cc2cc(O)ccc2[nH]1` is 68%.
